# FMDV inh – High Throughput Screening for Foot and Mouth Disease Virus Antivirals. FMDV antiviral cell-based qHTS. Potency, µM (highest dose often 57.9 µM), for inactives: at the top dose activity change, negative = inhibition, usual class: inhibitors. actives 1.2% (n = 410,000). AID 1159524, 2015; calls by dose curve; tested in HEK293T cells; note: read-out not given here; nearly all actives have a fitted effect of over 45% in size
# AmpC no deterg – qHTS Inhibitors of AmpC Beta-Lactamase (assay without detergent). P00811. Potency, µM (series often up to 57.1 µM), inactives show at the top dose activity change, negative = inhibition, hits mostly inhibitors. AmpC nitrocefin hydrolysis, absorbance 480 nm, 0.0001% Triton. AID 485341, 2010. actives 0.52% (n = 330,000);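 note: plate controls were no compound for no effect and no enzyme for full effect; nearly all actives have a fitted effect of over 20% in size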
# Target sequence (P00811 whole entry, looked up): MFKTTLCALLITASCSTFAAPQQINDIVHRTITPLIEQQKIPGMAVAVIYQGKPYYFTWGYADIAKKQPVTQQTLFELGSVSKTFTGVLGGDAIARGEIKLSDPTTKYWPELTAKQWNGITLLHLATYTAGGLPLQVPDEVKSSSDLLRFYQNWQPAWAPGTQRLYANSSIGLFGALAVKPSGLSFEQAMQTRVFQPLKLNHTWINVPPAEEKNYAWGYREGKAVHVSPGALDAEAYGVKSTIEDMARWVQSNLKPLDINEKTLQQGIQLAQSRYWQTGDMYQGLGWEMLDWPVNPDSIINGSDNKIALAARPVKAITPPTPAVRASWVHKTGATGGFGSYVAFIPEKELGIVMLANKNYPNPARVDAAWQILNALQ
#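 AmpC (5.3 nM in the dispensed reagent) in 20 mM phosphate pH 7.0 with 0.01% (detergent screen) or 0.0001% Triton X-100 was preincubated with compounds for 15 min at room temperature. Nitrocefin was then added from an 800 uM solution, and hydrolysis was followed at 480 nm.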
# AmpC inh detg – qHTS Inhibitors of AmpC Beta-Lactamase (assay with detergent); Potency, µM (top dose mostly 114 µM), without a hit: at the top dose activity change, negative = inhibition, most hits filed as inhibitors; actives 0.041% (n = 370,000); AmpC hydrolysis of nitrocefin, absorbance 480 nm, 0.01% Triton; P00811;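 note: 0% = no-compound wells and -100% = no-enzyme wells; nearly all actives have a fitted effect of over 25% in size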
#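 AmpC (5.3 nM in the dispensed reagent) in 20 mM phosphate pH 7.0 with 0.01% (detergent screen) or 0.0001% Triton X-100 was preincubated with compounds for 15 min at room temperature. Nitrocefin was then added from an 800 uM solution, and hydrolysis was followed at 480 nm.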
# AMA1 RON2 block – qHTS for Inhibitors of AMA1-RON; Towards Development of Antimalarial Drug Lead: Primary Screen | Plasmodium falciparum AMA1 (3D7) - RON2 peptide interaction | Potency, µM (top dose mostly 58.2 µM), for inactives: top-dose activity change, negative = inhibition, usual class: inhibitors | actives 0.2% (n = 360,000) | AID 720542, 2013 | AlphaScreen AMA1-biotinylated RON2 peptide binding;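 note: 0% = vehicle wells and -100% = peptide control; nearly all actives have a fitted effect of over 45% in size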
#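 AMA1 (3D7) with his tag at 25 nM final met compounds first, then biotinylated RON2 peptide at 25 nM; detection used donor plus acceptor beads, 10 µg/mL apiece, read by AlphaScreen after 30 min at room temperature.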
# Sm TGR block – qHTS Assay for the Inhibitors of Schistosoma Mansoni Peroxiredoxins. Schistosoma mansoni thioredoxin glutathione reductase (TGR), Q962Y6. AID 485364, 2010. actives 3% (n = 360,000). purified TGR, DTNB reduction, TNB absorbance 405 nm. Potency, µM (top dose mostly 114 µM), for the others: at the top dose activity change, negative = inhibition, usual class: inhibitors; note: nearly all actives have a fitted effect of over 60% in size
#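 First, TGR (20 nM dispensed) and NADPH were mixed with compound. Second, a 15 min room-temperature incubation followed. Third, further NADPH and then DTNB were added to start the reaction. Finally, TNB absorbance was monitored kinetically.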
# * = called active by the depositor; u = inconclusive; x = not tested or not shown; ! = not active in a repeat; [ ] = dose if it differs, or a comment. Rows were chosen to be rich in hits. Some 4.1% of all compounds tested hit in one or more screens of this group. Unless noted, calls come from the whole dose curve; as a rule, active = well fitted curve in the direction sought with a large enough effect; inconclusive = small, poorly fitted or top-dose-only effect, or another doubt; inactive = no such curve, though single readings can be large; an effect the other way counts as inactive or inconclusive. Unless noted, % is set by controls: 0 for no effect and ±100 for the full control effect; potency is the fitted concentration of half-maximal effect.
SMILES,FMDV inh,AmpC no deterg,AmpC inh detg,AMA1 RON2 block,Sm TGR block
Cc1sc2nc(C)n(/N=C/N(C)C)c(=O)c2c1C,7%,-15%,2%,-9%,9%
CCN(CC)CCN=Cc1c(O)n(CCc2ccccc2)c(=O)[nH]c1=O,-10%,-23%,0%,43%,25µM*
Cc1ccc2oc(C(=O)Nc3c(C(=O)c4ccc(C)c(F)c4)oc4ccccc34)cc(=O)c2c1,-11%,x,2%,x,3%
COCCNC(=O)CSc1nc(-c2ccc(C)cc2)nc2c1c(=O)n(C)c(=O)n2C,-6%,x,4%,x,-1%
CCCOc1cccc(C(=O)N(Cc2cc(OC)c(OC)c(OC)c2)C2CCS(=O)(=O)C2)c1 (stereo not drawn),-2%,x,-2%,x,2%
CC(C)(C)OC(=O)CC[C@@H](C(=O)NCCCCCCCCCCC(=O)N1CCN(C(=O)OC(C)(C)C)CC1)n1cc(CCCCCNC(=O)OC(C)(C)C)nn1,0%,55%,-8%,40%,-15%
O=C1CC(N2CCC(c3nc4ccccc4[nH]3)CC2)C(=O)N1c1ccccc1F (stereo not drawn),-3%,-15%[2.29 µM],0%,-17%,32µM*
NC(=O)C1CCN(C2=C(Cl)C(=O)c3ccccc3C2=O)CC1,22µM*,-8%,-1%,-13%,0.45µM*
COc1ccc2c(c1)c1c(c(=O)n(-c3ccc(F)c(Cl)c3)c(=O)n1Cc1cccc(C)c1)n2C,-21%,x,8%,x,-2%
Cc1ccc(Cn2ccn(Cc3ccccc3F)c(=O)c2=O)cc1,10%,x,-5%,x,-2%
Cc1cccc(/C=C/c2onc(C)c2[N+](=O)[O-])n1,14µM*,x,x,-11%,x
O=C(C1=C[C@@H](c2csc3ccccc23)C[C@@H](OCc2ccc(CO)cc2)O1)N1CCN(Cc2ccc3c(c2)OCO3)CC1,-27%,43%,7%,-17%,-8%
CC(=O)n1cc([C@H]2C=C(C(=O)N3CCN(Cc4ccccc4)CC3)O[C@@H](OCc3ccc(CO)cc3)C2)c2ccccc21,-8%,184%,0%,u,18µM*
O=C(/C=C/c1ccc(Cl)cc1)Nc1nccs1,9%,-28%,-6%,-2%,-10%
COC(=O)[C@@H](N)CSC/C=C(\C)CC/C=C(\C)CCC=C(C)C,-8%,x,x,x,x
CCc1ccc(CN(C(=O)c2cc(=O)c3ccc(C)cc3o2)C2CCS(=O)(=O)C2)cc1 (stereo not drawn),-10%,x,1%,x,4%
CCC(C)Nc1sc(S(=O)(=O)CC)nc1S(=O)(=O)c1ccc(C)cc1 (stereo not drawn),-6%,x,22%,x,7%
COc1ccc(NC(=O)Cn2cnc3ccc(S(=O)(=O)N4CCC(C)CC4)cc3c2=O)cc1OC,-1%,x,-7%,x,18%
O=C1CC(N2CCOCC2)C(=O)N1c1cc(Cl)cc(Cl)c1 (stereo not drawn),-4%,5%,-3%,6%,35µM*
S=c1[nH]nc(-c2n[nH]c3c2CCC3)n1/N=C/C=C/c1ccco1,-21%,-38%,-5%,51%,11µM*
O=C(Nc1cccs1)N1CCN(c2ncccn2)CC1,5%,-13%,-6%,-3%,18µM*
COCCn1c(C)cc(O)c(C(c2ccccc2)N2CCN(c3ccccc3)CC2)c1=O (stereo not drawn),-24%,x,10%,x,4.5µM*
Cc1ccc(S(=O)(=O)Nc2cc(-c3nn(C)c(=O)c4ccccc34)ccc2N2CCOCC2)cc1,24%,-5%,-3%,-11%,56µM*
O=C(NCc1ccccn1)c1cc(-c2ccccc2Cl)nc2ccccc12,-14%,-10%,-9%,24%,-8%
CCOC(=O)c1c(NC(=S)NC)sc2c1CC(C)(C)SC2,-17%,-57%,-4%,52%,10µM*
SMILES,FMDV inh,AmpC no deterg,AmpC inh detg,AMA1 RON2 block,Sm TGR block
CCCCCN1C(C(=O)c2ccccc2)=C(NC(=O)c2ccc(OC)c(OC)c2)c2ccccc2S1(=O)=O,u,x,35%,x,14%
CCSc1nnc(NC(=O)/C=C/c2ccco2)s1,34%,-48%,-4%,-1%,22µM*
COc1ccc(CNC(=O)CSc2cccc3cccnc23)cc1,18%,-12%,-7%,-2%,5%
Cc1cc(/C=N/n2c(COc3ccccc3)nc3ccccc3c2=O)c(O)c([N+](=O)[O-])c1,-29%,20µM*,u,u,-5%
CCC(CC)C1C(C#N)=C(N)Oc2n[nH]c(C)c21 (stereo not drawn),35µM*,-11%,-7%,6%,-3%
c1ccc2c(c1)[nH]c1c(N3CCOCC3)ncnc12,x,-20%,-4%,12%,-8%
N/C(=N\OC(=O)c1ccc(Cl)cc1Cl)c1ccccn1,-54%,-6%,-2%,25%,0%
Cc1[nH]c(=O)[nH]c(=O)c1/C=N/NC(=O)[C@@H](NC(=O)OC(C)(C)C)C(C)C,0%,-5%,u,45%,35µM*
COc1ccc(C(=O)COC(=O)CCNS(=O)(=O)c2ccccc2)cc1Br,-9%,-33%,-2%,7%,-12%
CC(C)(C)C1CCc2onc(C(=O)Nc3sc4c(c3C#N)CCCC4)c2C1 (stereo not drawn),u,x,9%,x,5%
CCOC(=O)c1[nH]c(C)c(CCC(=O)NCc2cccc(C)c2)c1C,-12%,x,24%,x,7%
COc1ccc2c(c1)CCc1c(C(=O)Nc3c(C)nn(Cc4ccccc4)c3C)noc1-2,28µM*,5%,-5%,-13%,89µM*!
Cc1ccc(NC(=O)CCS(=O)(=O)c2cccc3nonc23)c(C)c1,3%,x,-7%,x,1%
C=CCn1c(O)c(C(CC)=Nc2ccc(N(C)C)cc2)c(=O)[nH]c1=O,u,-28%,-7%,u,32µM*
CCn1c2ccccc2c2cc(NC(=O)c3ccc(Br)o3)ccc21,-21%,-46%,1%,-10%,11µM*
Cc1cc(OCCn2cc(/C(N)=N/O)c3ccccc32)ccc1Cl,x,16µM*,u,-7%,-20%
O=C(O)CCC(=O)Nc1ccc(N=Nc2ccccc2)cc1,58%,-22%,-9%,9%,-8%
COc1ccc(CN(C)Cc2nc(Cc3cccc(F)c3)no2)c2cccnc12,10µM*,95%,-4%,-2%,-28%
COc1ccc(N2CCN(S(=O)(=O)c3ccc4c(c3)C(C(C)C)C(=O)N4)CC2)cc1 (stereo not drawn),u,x,-1%,x,-14%
Cc1ccc(C)c(N2CCN(C(=O)C3CCCCN3S(=O)(=O)c3ccc(F)cc3)CC2)c1 (stereo not drawn),32µM*,17%,u,-1%,18%
COc1cccc(NC(=O)CN2C(=O)c3cccc4cccc2c34)c1,-6%,x,23%,x,2%
Cc1ccc(S(=O)(=O)N2CCOCC2)cc1C(=O)Nc1ccccc1C(=O)O,-6%,x,-2%,x,8%

# Compound activity as filed in PubChem BioAssay.
